Results reported in PubChem BioAssay (NCI).
Several values for one entry are separate records, joined by “and”; a condition that tells them apart may be missing. Equal entries are not always repeated. About 83,000 compounds went through this panel and 20% of them were active in at least one assay; those are over-represented in the sample as a whole.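 Interpretation: 100, growth as untreated; towards 0, rising growth inhibition; 0, no net growth; 0 to -100, cell death. Compounds scoring below 10 were considered active.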 Activity calls are given as the source filed them.

How the values were obtained:
Experiment in all cases: NCI-60 one-dose screen, 48 h (100 = growth as untreated, 0 = no growth, -100 = all killed)
[1] = test system: SK-MEL-2 melanoma
[2] = test system: EKVX NSCLC
[3] = test system: SN12C renal
[4] = test system: UO-31 renal
[5] = test system: TK-10 renal
[6] = test system: ACHN renal
[7] = test system: CAKI-1 renal
[8] = test system: A498 renal
[9] = test system: CCRF-CEM leukemia
[10] = test system: MOLT-4 leukemia
[11] = test system: SR leukemia
[12] = test system: RPMI-8226 leukemia
[13] = test system: OVCAR-8 ovarian
[14] = test system: OVCAR-5 ovarian
[15] = test system: OVCAR-4 ovarian
[16] = test system: SK-OV-3 ovarian
[17] = test system: IGROV1 ovarian
[18] = test system: OVCAR-3 ovarian
[19] = test system: NCI/ADR-RES ovarian

Measured: growth

CC(=O)O[C@H]1C(=O)[C@@]2(C)[C@H]([C@H](OC(=O)c3ccccc3)[C@]3(O)C[C@H](OC(=O)[C@H](O)[C@@H](NC(=O)c4ccccc4)c4ccccc4)C(C)=C1C3(C)C)[C@]1(OC(C)=O)CO[C@@H]1C[C@@H]2O
-2.72% (active) and 12.2% (inactive): [11]; 10 µM
-13% (active) and 57.6% (inactive): [15]; 10 µM
-24.8% (active) and 39.1% (inactive): [17]; 10 µM
active: [1]; 2.5 µM 3.85% | [9]; 2.5 µM 2.13% | [9]; 5 µM 5.52% | [9]; 10 µM 7.71% and 5.2% | [11]; 2.5 µM 7.15% | [11]; 5 µM 9.15% | [12]; 0.01 µM -10.5% | [12]; 5 µM 1.39% | [12]; 10 µM -42.3% and 8.81% | [13]; 2.5 µM 4.98% | [14]; 2.5 µM 9.17% | [18]; 0.01 µM -6.94% | [18]; 2.5 µM -5.62% | [18]; 5 µM -2.89% | [18]; 10 µM 0.613% and 0.903% | [19]; 10 µM -0.311% and 9.92%
9.24% (active) and 39.3% (inactive): [4]; 10 µM
inactive: [1]; 0.01 µM 72.5% | [1]; 5 µM 21.3% | [1]; 10 µM 25.7% and 32% | [2]; 0.01 µM 60.7% | [2]; 2.5 µM 35% | [2]; 5 µM 40.5% | [2]; 10 µM 47.1% and 41.5% | [3]; 0.01 µM 46.3% | [3]; 2.5 µM 25.5% | [3]; 5 µM 32% | [3]; 10 µM 55.6% and 33.2% | [4]; 0.01 µM 103% | [4]; 2.5 µM 42.6% | [4]; 5 µM 42.7% | [5]; 0.01 µM 87.7% | [5]; 2.5 µM 44.7% | [5]; 5 µM 46.1% | [5]; 10 µM 18.4% and 43.6% | [6]; 0.01 µM 95.3% | [6]; 2.5 µM 42.4% | [6]; 5 µM 44.8% | [6]; 10 µM 25.4% and 43.1% | [7]; 0.01 µM 93.4% | [7]; 2.5 µM 22.2% | [7]; 5 µM 23.1% | [7]; 10 µM 25.1% and 23.4% | [8]; 0.01 µM 61.7% | [8]; 2.5 µM 74.4% | [8]; 5 µM 96.2% | [8]; 10 µM 93.6% and 52.1% | [9]; 0.01 µM 11.7% | [10]; 0.01 µM 48.2% | [10]; 10 µM 22.8% | [11]; 0.01 µM 19.1% | [12]; 2.5 µM 11.4% | [13]; 5 µM 11.6% | [13]; 10 µM 18.4% | [14]; 0.01 µM 20.6% | [14]; 5 µM 10.8% | [14]; 10 µM 41.8% and 13.7% | [15]; 0.01 µM 64.7% | [15]; 2.5 µM 56.9% | [15]; 5 µM 61.3% | [16]; 0.01 µM 52% | [16]; 2.5 µM 10.2% | [16]; 5 µM 16.2% | [16]; 10 µM 42.9% and 12.8% | [17]; 0.01 µM 39% | [17]; 2.5 µM 32.2% | [17]; 5 µM 35.2% | [19]; 0.01 µM 92.8% | [19]; 2.5 µM 50.7% | [19]; 5 µM 25.9%

S=P(N1CC1)(N1CC1)N1CC1
active: [6]; 100 µM 8.37% | [7]; 100 µM 2.65%
inactive: [1]; 10 µM 116% and 93.3% | [1]; 100 µM 113% | [2]; 10 µM 107% and 90.2% | [2]; 100 µM 101% | [3]; 10 µM 98.5% and 72.8% | [3]; 100 µM 44.1% | [4]; 10 µM 71.9% and 83.7% | [4]; 100 µM 39.1% | [5]; 10 µM 115% and 111% | [5]; 100 µM 98.8% | [6]; 10 µM 104% and 60.1% | [7]; 10 µM 91.6% and 47.4% | [8]; 10 µM 122% and 69.4% | [8]; 100 µM 67.8% | [9]; 10 µM 107% and 106% | [9]; 100 µM 21.4% | [10]; 10 µM 98.2% and 61.8% | [10]; 100 µM 22.6% | [11]; 10 µM 35.4% | [11]; 100 µM 22.6% | [12]; 10 µM 99.2% and 136% | [12]; 100 µM 51.4% | [13]; 10 µM 110% and 80.7% | [14]; 10 µM 108% and 77.1% | [14]; 100 µM 64.7% | [15]; 10 µM 116% and 90.4% | [15]; 100 µM 87.9% | [16]; 10 µM 110% and 108% | [16]; 100 µM 67.2% | [17]; 10 µM 101% and 78.2% | [17]; 100 µM 70.7% | [18]; 10 µM 118% and 106% | [18]; 100 µM 69.8% | [19]; 10 µM 107% and 88.6% | [19]; 100 µM 40.3%

Cn1ncc2cc3c(Nc4ccc(Cl)cc4)cccc3nc21
inactive: [1]; 10 µM 99.4% | [2]; 10 µM 76.7% | [3]; 10 µM 93.7% | [4]; 10 µM 62.5% | [5]; 10 µM 92.9% | [6]; 10 µM 90.5% | [7]; 10 µM 88.6% | [8]; 10 µM 75.4% | [9]; 10 µM 95.5% | [10]; 10 µM unless noted 89% | [11]; 10 µM 84.8% | [12]; 10 µM 79% | [13]; 10 µM 89.8% | [14]; 10 µM 109% | [15]; 10 µM 88.2% | [16]; 10 µM 94.7% | [17]; 10 µM 95.8% | [18]; 10 µM 94.1% | [19]; 10 µM 89.1%

O=S(=O)(c1cc(Cl)ccc1O)c1cc(Cl)ccc1O
inactive: [1]; 10 µM 64% | [2]; 10 µM 100% | [3]; 10 µM 80.4% | [4]; 10 µM 71.8% | [5]; 10 µM 87.5% | [6]; 10 µM 84.9% | [7]; 10 µM 92.1% | [8]; 10 µM 59.6% | [9]; 10 µM 76.2% | [10]; 10 µM unless noted 90.2% | [11]; 10 µM 84.6% | [12]; 10 µM 51.2% | [13]; 10 µM 83.7% | [14]; 10 µM 116% | [15]; 10 µM 85.3% | [16]; 10 µM 78.4% | [17]; 10 µM 83.5% | [18]; 10 µM 78% | [19]; 10 µM 91.9%

O=C(CNS(=O)(=O)Cc1ccccc1)NNc1ccccc1
inactive: [1]; 10 µM 97.1% | [2]; 10 µM 53.3% | [3]; 10 µM 75% | [4]; 10 µM 35.7% | [5]; 10 µM 90.6% | [6]; 10 µM 36.7% | [7]; 10 µM 39.8% | [8]; 10 µM 108% | [9]; 10 µM 45.2% | [10]; 10 µM unless noted 35.4% | [11]; 10 µM 39.2% | [12]; 10 µM 62.4% | [13]; 10 µM 58.4% | [14]; 10 µM 68.6% | [15]; 10 µM 42.6% | [16]; 10 µM 78.7% | [17]; 10 µM 65.5% | [18]; 10 µM 86.8% | [19]; 10 µM 67%
